Data as given in PubChem BioAssay (NCATS).
Results filed as inconclusive are left out. The source made the active and inactive calls. Unless noted, calls come from the whole dose curve.

How the values were obtained:
[1] = Primary qHTS for inhibitors of SARS-S pseudo-typed particle cell entry (AID 1479145); note: nearly all actives have a fitted effect of over 45% in size; note: potency is the fitted concentration of half-maximal effect
[2] = Primary qHTS for Huh7 cytotoxicity: counterscreen for inhibitors of MERS-S pseudotyped particle cell entry (AID 1479147)
[3] = Primary qHTS for inhibitors of MERS-S pseudo-typed particle cell entry (AID 1479149); note: nearly all actives have a fitted effect of over 60% in size
[4] = Primary qHTS for Vero E6 cytotoxicity: counterscreen for inhibitors of SARS-S pseudo-typed particle cell entry (AID 1479150); note: potency is the fitted concentration of half-maximal effect
[5] = Primary qHTS for inhibitors of La Crosse Virus (LACV) - induced cell death in SH-SY5Y cells (AID 1508616; active = well fitted inhibition curve with a large enough effect;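 note: top concentration of the series differs between compounds; higher means more rescue of cells from virus-induced death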)
Method in brief: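 Rescue of virus-induced death was read as ATPLite luminescence after 6 days at 37C, scaled between DMSO wells with LACV and without virus. Cells were SH-SY5Y, 6000/well, infected at 0.01 MOI after compound addition.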

Measured: Potency

CCc1c(C)[nH]c2c1C(=O)C(CN1CCOCC1)CC2 (stereo not given)
not listed: [5]
inactive: all other assays above

CC(C)CCCC(C)CCCC(C)CCCCC(C)CCCC(C)CCCC(C)C (stereo not given)
inactive: [2] | [3] | [4]

CC[C@H](Nc1ncnc2nc[nH]c12)c1nc2cccc(F)c2c(=O)n1-c1ccccc1
inactive: [2] | [3] | [4]

C[C@@H]1CCN(C(=O)CC#N)C[C@@H]1N(C)c1ncnc2[nH]ccc12
inactive: [2] | [3] | [4]

CC(=O)N[C@@H](Cc1ccc(O)cc1)C(=O)O
inactive: [2] | [3] | [4]

N#CC[C@H](C1CCCC1)n1cc(-c2ncnc3[nH]ccc23)cn1
inactive: [2] | [3] | [4]

C#CC(C)(CC)OC(=O)c1ccccc1C(=O)O (stereo not given)
inactive: [2] | [3] | [4]

Cc1ccc(C(=O)Nc2ccc(CN3CCN(C)CC3)c(C(F)(F)F)c2)cc1C#Cc1cnc2cccnn12
active: [1] 3.55 µM | [4] 22.4 µM

CCOc1cc(NC(C)=O)ccc1C(=O)OC
not listed: [5]
inactive: all other assays above

Cc1nnc(C(C)C)n1C1CC2CCC(C1)N2CC[C@H](NC(=O)C1CCC(F)(F)CC1)c1ccccc1 (stereo not given in full)
inactive: [2] | [3] | [4]

CS(=O)(=O)Nc1ccc([N+](=O)[O-])cc1Oc1ccccc1
inactive: [2] | [3] | [4]

CC(C)(C)c1cc(C(C)(C)C)c(NC(=O)c2c[nH]c3ccccc3c2=O)cc1O
inactive: [2] | [3] | [4]

CC1=NN(c2ccccc2)C(=O)C1
not listed: [5]
inactive: all other assays above

NC1=NC(=O)N2CC12 (stereo not given)
not listed: [5]
inactive: all other assays above

CC(C)(C)NCC(O)c1ccc(O)c(CO)c1 (stereo not given)
not listed: [5]
inactive: all other assays above

CC1=C(C/C=C(\C)CCC[C@H](C)CCC[C@H](C)CCCC(C)C)C(=O)c2ccccc2C1=O
inactive: [1] | [2] | [4]

CCCCCCCC(=O)OCC(O)CO (stereo not given)
not listed: [5]
inactive: all other assays above

NCCCC(N)(C(=O)O)C(F)F (stereo not given)
not listed: [5]
inactive: all other assays above

CNC(=O)c1cc(Oc2ccc(NC(=O)Nc3ccc(Cl)c(C(F)(F)F)c3)c(F)c2)ccn1
inactive: [2] | [4]
active: [1] 14.1 µM

CC(C)(C)C(O)/C=C/c1ccc2c(c1)OCO2 (stereo not given)
inactive: [2] | [3] | [4]

[O-][n+]1cccc(/C(Cl)=N/OC[C@@H](O)CN2CCCCC2)c1
not listed: [5]
inactive: all other assays above

Cn1c(NCCN(CCO)CCCc2ccc([N+](=O)[O-])cc2)cc(=O)n(C)c1=O
not listed: [5]
inactive: all other assays above

CC[N+](C)(CC)CCOC(=O)C(O)(c1ccccc1)C1CCCCC1 (stereo not given)
not listed: [5]
inactive: all other assays above

Cc1cc(C(=O)NNCc2ccccc2)no1
inactive: [2] | [3] | [4]

COc1ccccc1O
not listed: [5]
inactive: all other assays above

CN(C(=O)C(Cl)Cl)c1ccc(OC(=O)c2ccco2)cc1
not listed: [5]
inactive: all other assays above

CCCN(CCC)c1c([N+](=O)[O-])cc(S(N)(=O)=O)cc1[N+](=O)[O-]
inactive: [5]
